Assay outcomes as filed in PubChem.
Hits are enriched below; roughly 8.5% of the tested compounds scored in any of these assays.
ALDH1A1 block: blocks purified human ALDH1A1 activity; P00352; Purified ALDH1A1, NADH fluorescence, propionaldehyde substrate; Potency, µM (highest dose often 75.3 µM), without a hit: at the highest dose activity, negative = inhibition, usual class: inhibitors; 220,000 tested, 7.3% active; AID 1030;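 also: potency is read from the fitted curve at half-maximal effect; plate controls were no enzyme wells and a reference inhibitor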
Sfp inh: Sfp phosphopantetheinyl transferase inhibition | Biochemical Sfp PPTase activity, qHTS | Potency, µM, for the others: largest response in the series, negative = inhibition, hits mostly inhibitors | 310,000 tested, 3.5% active | Q9F4F7; active = well fitted curve in the direction sought with a large enough effect; inconclusive = small, poorly fitted or top-dose-only effect, or another doubt; inactive = no such curve, though single readings can be large; an effect the other way counts as inactive or inconclusive;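 also: the enzyme is Sfp with the accession as filed and its product quenches rhodamine fluorescence; potency is read from the fitted curve at half-maximal effect; 0% = enzyme reaction without inhibitor and -100% = no enzyme wells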
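Reaction rates are the 30-min fluorescence difference (ex 525, em 598 nm) in wells containing 15 nM Sfp, 5 uM rhodamine-CoA and 12.5 uM BHQ-2-YbbR at pH 7.6 with 10 mM MgCl2.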
JMJD2E inh: JMJD2E (human) inhibition; B2RXH2; JMJD2E catalytic domain, FDH-coupled NADH fluorescence (FDH is formaldehyde dehydrogenase); Potency, µM (top dose mostly 57.1 µM), for the others: top-dose activity change, negative = inhibition, most hits filed as inhibitors; 230,000 tested, 1.6% active;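 also: potency is read from the fitted curve at half-maximal effect; 0% = wells with enzyme and -100% = buffer wells without enzyme; nearly all actives have a fitted effect of over 50% in size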
Target sequence (B2RXH2 1-337 limits assumed): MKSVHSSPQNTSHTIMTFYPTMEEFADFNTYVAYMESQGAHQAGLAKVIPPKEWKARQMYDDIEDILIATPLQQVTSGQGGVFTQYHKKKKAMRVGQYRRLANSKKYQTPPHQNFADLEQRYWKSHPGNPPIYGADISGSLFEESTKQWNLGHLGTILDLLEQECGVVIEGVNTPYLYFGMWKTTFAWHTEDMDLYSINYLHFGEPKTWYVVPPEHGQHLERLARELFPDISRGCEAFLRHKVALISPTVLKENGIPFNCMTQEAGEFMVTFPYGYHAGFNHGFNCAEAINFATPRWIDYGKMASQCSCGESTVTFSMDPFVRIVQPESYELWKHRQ
NPSR antag: blocks cAMP signaling of the human neuropeptide S receptor; AID 1461; 220,000 tested, 1% active; Potency, µM (top dose mostly 38.3 µM), for the others: top-dose activity change, negative = inhibition, actives largely listed as inhibitors; Q6W5P4; CHO-NPSR cells, cAMP TR-FRET, antagonist mode; active = well fitted curve in the direction sought with a large enough effect; inconclusive = small, poorly fitted or top-dose-only effect, or another doubt; inactive = no such curve, though single readings can be large; an effect the other way counts as inactive or inconclusive; also: potency is read from the fitted curve at half-maximal effect; nearly all actives have a fitted effect of over 50% in size
Coupling enz: inhibits coupling enzyme system, counter-screen for aldolase hits. AID 2472. coupling enzyme system counterscreen, AmpLite Red fluorescence. 290,000 tested, 0.67% active. activity change, negative = inhibition, % at 58.2 µM, hits read low; in the data active = activity change below about -30%
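Compounds tested against the coupling enzymes alone at 57.5 uM final; readout was AmpLite Red fluorescence (525/598 nm) after 20 min at RT.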
RGS12 GoLoco inh: inhibitors of human Gai1-RGS12 GoLoco interaction (red fluorophore) | P63096 | Gai1:RGS12 GoLoco peptide FP, rhodamine, 10 min | Potency, µM (top dose mostly 61.6 µM), inactives show at the top dose activity, negative = inhibition, usual class: inhibitors | 230,000 tested, 0.44% active | AID 880; active = well fitted inhibition curve with a large enough effect, not every such curve was filed as active; inactive = no such curve, though single readings can be large or run the other way; also: potency is read from the fitted curve at half-maximal effect; nearly all actives have a fitted effect of over 30% in size
Target sequence (P63096 whole entry, looked up): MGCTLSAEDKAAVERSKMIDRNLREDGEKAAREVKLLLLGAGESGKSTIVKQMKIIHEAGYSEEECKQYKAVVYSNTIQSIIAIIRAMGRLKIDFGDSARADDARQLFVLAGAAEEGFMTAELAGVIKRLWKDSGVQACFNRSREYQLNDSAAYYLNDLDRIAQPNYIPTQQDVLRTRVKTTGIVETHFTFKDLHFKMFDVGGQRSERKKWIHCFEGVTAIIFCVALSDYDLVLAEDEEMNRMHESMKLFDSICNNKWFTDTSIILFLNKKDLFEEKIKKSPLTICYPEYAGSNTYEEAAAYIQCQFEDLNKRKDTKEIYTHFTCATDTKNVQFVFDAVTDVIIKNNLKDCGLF
Numbers without * were called inactive; ? = inconclusive; / = no result shown; ! = not active in a repeat; [ ] = dose if it differs, or a comment. Unless noted, calls follow the shape of the dose curve; as a rule, active = well fitted inhibition curve with a large enough effect (not every such curve was filed as active); inconclusive = small, poorly fitted or top-dose-only effect, or another doubt; inactive = no such curve, though single readings can be large or run the other way. Unless noted, % is scaled to controls: 0 for no effect and ±100 for the full control effect.

SMILES	ALDH1A1 block	Sfp inh	JMJD2E inh	NPSR antag	Coupling enz	RGS12 GoLoco inh
CCn1c(SCC(=O)c2ccc3c(c2)Cc2ccccc2-3)nnc1-c1ccc(N)cc1	-5%	79µM*	-6%	-15%[46.1 µM]	/	-4%
COc1cc(C2c3c(oc4ccccc4c3=O)C(=O)N2c2nccs2)ccc1O (stereo unspecified)	/	1%	-4%	-23%	1	9%
O=C(N/N=C/c1ccco1)c1cnccn1	-3%	-11%	-3%	-13%[46.1 µM]	4	4%
CC(CNC(=O)c1cccnc1)NC(=O)c1cccnc1 (stereo unspecified)	/	2%	/	/	/	/
CCN1C(=O)[C@H]2[C@@H](c3ccc(Cl)cc3)N3C(=O)CN(CCOC)C(=O)[C@@]3(C)[C@H]2C1=O	/	-2%	/	/	2	/
Cc1nc(-c2ccccc2)sc1-c1n[nH]c(=S)n1C	25µM*	2%	?	-18%[46.1 µM]	3	7%
Cc1nc(Nc2ncc(C(=O)Nc3c(C)cccc3Cl)s2)cc(N2CCN(CCO)CC2)n1	/	18%	/	/	/	/
Cc1c(C2C(C#N)=C(N)N(c3ccccc3C#N)C3=C2C(=O)CCC3)cnn1C (stereo unspecified)	3%	-20%	2%	8%	-1	-1%
COc1ccc(C(=O)/C=C/NCc2ccc(F)cc2)cc1OC	22µM*	6%	?	23%	4	7%
COc1ccccc1NS(=O)(=O)c1cc(NC(=O)c2cc[n+]([O-])cc2)ccc1N1CCCC1	7.9µM*	11µM*	?	-20%	0	-11%
CCN(Cc1ccccc1)Cc1ccc(OCc2ccccc2)cc1	/	-28%	/	/	1	/
CC1CCCC(C)N1/N=C/c1ccc(N(C)C)cc1 (stereo unspecified)	4µM*	0%	-27%	-29%	1	-3%
Cc1noc(C)c1C(=O)N(CC(C)C)c1nc2ccccc2s1	/	10%	/	/	/	/
CC1CCCN(C(=O)CN2CCN(C(=O)c3ccco3)CC2)C1 (stereo unspecified)	22µM*	4%	2%	-12%[46.1 µM]	1	8%
CCCCn1c(SCC(=O)NCc2ccco2)nc2c(sc3ccccc32)c1=O	?	?	7.1µM*	?	-1	3%
O=C(C(=O)N1CCOCC1)c1c[nH]c2ccccc12	31%	15%	?	6%	2	3%
O=C1c2ccccc2C(=O)N1CSc1nnc(Nc2ccccc2)s1	?	2%	-3%	0%	3	6%
CC[n+]1ccc(C[n+]2ccccc2)c2ccccc21	19µM*	50µM*	?	8%	-32*	18µM*
Cc1ccccc1/C=N\NC(=O)c1ccccc1-n1cccc1	-1%	7%	-4%	-12%	2	-3%
CCOc1ccc(/C=N/Nc2ccccn2)cc1OC	5%	56µM*	-14%	-9%	-1	17%
COc1ccccc1CNC(=O)N/C=C/c1ccc(Cl)cc1	25µM*	15%	-17%	-19%	1	6%
COc1cccc(CN2CCNC(=O)C2CC(=O)NCCc2nc(C)c(C)s2)c1OC (stereo unspecified)	-10%	45µM*	-18%	-17%	-4	12%
Cc1cccc(N2C(S)=C(C#N)C(=O)NC2c2ccco2)c1 (stereo unspecified)	-7%	-7%	?	43%	11	18%
Cc1nc(C)c(C(=O)N2CCCC(C(=O)c3ccc(Cl)cc3C)C2)s1 (stereo unspecified)	/	11%	/	/	/	/
N#CCSc1nc2ccccc2c(=O)n1CCCC(=O)NCc1ccco1	-3%	7%	4%	4%	6	11%
SMILES	ALDH1A1 block	Sfp inh	JMJD2E inh	NPSR antag	Coupling enz	RGS12 GoLoco inh
CCCCCCOC(=O)Sc1nc2ccccc2o1	?	45µM*	-9%	?	3	-5%
C#CCOCCOCCOCCNc1nc(N2CCN(C(=O)[C@H]([C@@H](C)CC)n3cc([C@@H](N)CO)nn3)CC2)nc(N2CCN(C(=O)[C@H](Cc3cc4ccccc4[nH]3)n3cc([C@@H](N)Cc4ccc(O)cc4)nn3)CC2)n1	/	?	6%	24%	1	-2%
Cc1ccc(N2C(S)=C(C#N)C(=O)NC23CCCCC3)cc1	?	20µM*	-3%	-3%	5	-16%
C=CCNC(=S)Nc1sc2c(c1C(=O)OCC)CC(C(C)C)OC2 (stereo unspecified)	11µM*	8%	197%	5%[46.1 µM]	-2	1%
CCOc1ccccc1C(=O)N1CCC(n2nnc3cc(C(F)(F)F)ccc32)CC1	28µM*	6%	-4%	-6%[46.1 µM]	5	10%
Cn1c(C(=O)c2ccccc2[N+](=O)[O-])nc2ccccc21	7%	2%	-6%	1%	-30*	28%
CC(C)(C)c1nnc(NC(=O)c2cc(-c3ccccc3)nc3ccccc23)s1	?	20µM*	?	14%[46.1 µM]	-4	-2%
CCC(=O)N1CCN(c2ccccc2NC(=S)NC(=O)c2cccc([N+](=O)[O-])c2)CC1	14µM*	-11%	-9%	-41%	-2	-1%
CCOC(=O)c1c(-c2ccccc2)oc2ccc(O)cc12	/	40µM*	/	/	-4	/
C/C(=N\O)c1cc(Cl)ccc1O	12%	15%	-8%	-6%	3	6%
Cc1c(C)[n+](=O)c2c(n1[O-])C(Br)CCC2Br (stereo unspecified)	/	-13%	-22%	19%	1	-33%
CCCOc1ccc(C(=O)CCN2CCN(C(=O)OCC)CC2)cc1	0.71µM*	-26%	2%	25%	-1	4%
CC(C)CC(=O)Nc1nnc(CSCc2ccc(F)cc2)s1	/	19%	0%	3%	0	4%
Cc1nc(N2CCOCC2)c2nc(-c3ccccc3)n(CC(C)(C)CN(C)C)c2n1	?	12%	?	/	1	2%
O=C(Oc1ccc(Cl)cc1)c1ccc(N2CCOCC2)c([N+](=O)[O-])c1	?	-4%	7%	21%	1	-18%
S=c1[nH]ncn1/N=C/c1cccc(Oc2ccccc2)c1	18µM*	-20%	-9%	-14%[46.1 µM]	-7	-14%
COc1ccc(NC(=O)CSc2nc3c(c(-c4cccs4)c2C#N)CN(C)CC3)cc1OC	14µM*	-19%	-8%	-28%[46.1 µM]	-12	4%
COc1ccc(C(=O)NCCSc2ccc(C)cc2)cc1	10µM*	-2%	-4%	5%	-1	-5%
CC(Nc1nc(-c2cccc(Br)c2)cs1)c1nc2cc(Cl)c(N3CCCCC3)cc2n1CCOCCO (stereo unspecified)	/	4%	/	/	-1	/
O=C(CN1CCN(c2ccccn2)CC1)Nc1ccc(Oc2ccccc2)cc1	25µM*	-2%	8%	-22%[46.1 µM]	1	11%
